According to PubChem BioAssay (NCATS):
Where “and” joins values, the source holds several entries; their conditions need not be identical. Identical values can stand only once. Records with an inconclusive call do not appear. Calls of active or inactive are those of the source. The call rests on the fitted dose curve; in most records, active means well fitted inhibition curve with a large enough effect; inconclusive means small, poorly fitted or top-dose-only effect; inactive means flat fitted curve, though single readings scatter.
On the % scale 0 is the no-effect control and ±100 the full control effect; potency means the concentration at half of the fitted maximal effect.

What follows are molecules tested against Voltage-gated inwardly rectifying potassium channel KCNH2 (Homo sapiens) (UniProt Q12809) (assay: qHTS Assay for Small Molecule Inhibitors of the Human hERG Channel Activity (AID 588834;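 further: lower thallium flux fluorescence means stronger hERG block; nearly all actives have a fitted effect of over 50% in size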; on activity change, negative = inhibition: top concentration of the series differs between compounds)). Conditions: U2OS BacMam hERG, FluxOR thallium flux fluorescence; series mostly up to 46.1 µM; activity change, negative = inhibition: at the top concentration.
Voltage-gated inwardly rectifying potassium channel KCNH2 (Homo sapiens), sequence (Q12809 whole entry, looked up): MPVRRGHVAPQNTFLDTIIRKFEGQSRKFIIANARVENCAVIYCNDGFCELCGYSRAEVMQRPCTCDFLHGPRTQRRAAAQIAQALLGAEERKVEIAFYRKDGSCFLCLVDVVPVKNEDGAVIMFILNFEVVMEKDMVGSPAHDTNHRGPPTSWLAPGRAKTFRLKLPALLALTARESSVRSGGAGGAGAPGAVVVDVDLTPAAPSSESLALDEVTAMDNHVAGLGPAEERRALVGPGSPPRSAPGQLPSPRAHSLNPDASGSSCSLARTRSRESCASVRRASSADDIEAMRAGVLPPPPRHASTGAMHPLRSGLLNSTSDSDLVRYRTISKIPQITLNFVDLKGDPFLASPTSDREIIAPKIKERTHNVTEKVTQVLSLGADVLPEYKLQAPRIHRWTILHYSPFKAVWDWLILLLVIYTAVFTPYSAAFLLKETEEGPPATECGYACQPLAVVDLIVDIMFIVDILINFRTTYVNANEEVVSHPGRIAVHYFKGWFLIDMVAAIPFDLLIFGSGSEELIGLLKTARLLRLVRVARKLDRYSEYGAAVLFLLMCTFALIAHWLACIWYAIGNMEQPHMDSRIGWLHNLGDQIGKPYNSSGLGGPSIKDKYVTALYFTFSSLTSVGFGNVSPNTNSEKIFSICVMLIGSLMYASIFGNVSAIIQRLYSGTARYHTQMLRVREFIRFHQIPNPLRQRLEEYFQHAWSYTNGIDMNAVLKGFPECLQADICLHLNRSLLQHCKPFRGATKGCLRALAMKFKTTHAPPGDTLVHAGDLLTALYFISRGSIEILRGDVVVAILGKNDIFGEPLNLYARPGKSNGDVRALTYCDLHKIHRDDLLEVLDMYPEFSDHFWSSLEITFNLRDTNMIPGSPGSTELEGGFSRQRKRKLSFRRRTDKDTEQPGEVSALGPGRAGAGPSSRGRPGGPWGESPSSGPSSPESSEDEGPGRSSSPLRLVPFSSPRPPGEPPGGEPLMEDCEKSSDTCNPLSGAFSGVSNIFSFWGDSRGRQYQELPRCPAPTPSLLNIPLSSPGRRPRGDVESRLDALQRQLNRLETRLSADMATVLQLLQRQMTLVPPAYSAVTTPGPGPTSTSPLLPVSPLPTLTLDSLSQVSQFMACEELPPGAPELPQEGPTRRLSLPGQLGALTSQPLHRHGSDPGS
In short: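 Homogeneous FluxOR thallium flux assay using hERG-expressing U2OS cells (BacMam). Compound treatment about 10 minutes preceded stimulation; reduced fluorescence taken as channel block.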
`C[C@]12CCC(=O)C=C1[C@@H]1C[C@@H]1[C@H]1[C@@H]3[C@@H]4C[C@@H]4[C@@]4(CCC(=O)O4)[C@@]3(C)CC[C@@H]12` was tested, and the “activity change, negative = inhibition” value was -1.76% (inactive). `COc1ccc(/C=C/C(=O)c2ccc(OC)cc2OC)cc1` was tested, and the “activity change, negative = inhibition” value was -21% (inactive). `CN=C(NC#N)NCCSCc1csc(N=C(N)N)n1` was tested, and the “activity change, negative = inhibition” value was 4.26% (inactive). `CN(C)CC/C=C1/c2ccccc2COc2ccc(CC(=O)O)cc21` was tested, and the “activity change, negative = inhibition” value was -2.31% (inactive). With `CN1C2CCC1CC(OC(=O)c1c[nH]c3ccccc13)C2` (stereo not drawn) the Potency was 11.2 µM (active) and 5.62 µM (active). `CC1=C(C(=O)O)N2C(=O)[C@@H](NC(=O)[C@H](N)c3ccc(O)cc3)[C@H]2SC1` was tested, and the “activity change, negative = inhibition” value was 5.53% [at 20.6 µM] (inactive). For `Nc1ccc(/C=C/c2ccc(N)cc2S(=O)(=O)O)c(S(=O)(=O)O)c1`, the “activity change, negative = inhibition” value was 3.6% (inactive). In the case of `O=C1c2ccccc2C(=O)C1c1ccccc1`, the “activity change, negative = inhibition” value is reported as -2.19% [at 20.6 µM] (inactive). For `CCCC(=O)O[C@]1(C(=O)CO)CC[C@H]2[C@@H]3CCC4=CC(=O)CC[C@]4(C)[C@H]3[C@@H](O)C[C@@]21C`, the “activity change, negative = inhibition” value was -1.67% (inactive). In the case of `CC(Cc1ccccc1)(NC(=O)CN)c1ccccc1` (stereo not drawn), the “activity change, negative = inhibition” value is reported as 19.6% (inactive). In the case of `C=C1C[C@H]2[C@@H]3C=C(C)C4=CC(=O)CC[C@]4(C)[C@H]3CC[C@]2(C)[C@@]1(OC(C)=O)C(C)=O`, the “activity change, negative = inhibition” value is reported as 4.08% (inactive). In the case of `CCCC1O[C@@H]2C[C@H]3[C@@H]4CCC5=CC(=O)C=C[C@]5(C)[C@H]4[C@@H](O)C[C@]3(C)[C@]2(C(=O)CO)O1` (stereo partly drawn), the “activity change, negative = inhibition” value is reported as 5.29% (inactive). For `CC(=O)OCC(=O)[C@@]12OC(C)(C)O[C@@H]1C[C@H]1[C@@H]3C[C@H](F)C4=CC(=O)C=C[C@]4(C)[C@@]3(F)[C@@H](O)C[C@@]12C`, the “activity change, negative = inhibition” value was -4.35% [at 20.6 µM] (inactive).
